139 variants from the emibetuzumab library of Makowski et al. (2022) can be followed below.

The other results are listed elsewhere or left out. The true hit rate is not given.

B1: VH:VL chains; a variant is named by its letters at X, in order (parent)
chain 1: QVQLVQSGAEVKKPGASVKVSCKASGYTFTDYXMHWVRQAPGQGLEWMGXVNPNXXXTTYNQKFEGRVTMTTDTSTSTAYMELRSLRSDDTAVYYCARXNXLDXWGQGTTVTVSS
chain 2: DIQMTQSPSSLSASVGDRVTITCSVSSSVSSIYLHWYQQKPGKAPKLLIYSTSNLASGVPSRFSGSGSGTDFTLTISSLQPEDFATYYCQVYSGYPLTFGGGTKVEIK

The experiment covers variants of B1. Put plainly: yeast display scFab, FACS + sequencing. The note with it: with MET. The method in brief:
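A yeast surface library of scFab variants carrying heavy-chain CDR mutations went through two magnetic enrichment rounds on Protein A beads coated with HGFR-Fc, then FACS. For sorting, cells were labelled for 3 h at room temperature with 1 nM HGFR-Fc and anti-Myc in PBSB containing 1% milk, and the top 50% of antigen-positive cells were gated. Input and round-3 sorted populations were deep sequenced in two replicates. A sequence was called an antigen binder if it appeared in both antigen-positive samples and a non-binder if it appeared only in the input.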
Regarding VEGGTDVV, the antigen binding call was “no binding”.
Take VATGSSGA: the antigen binding call is listed as “no binding”.
The same measure for YRRGGSGS: “binds”; for YRRGSSGS: “binds”.
In the case of YAEKDFGV it was “no binding”; in that of ATAGSAAV, “no binding”; in that of VRGTGVAV, “no binding”.
The same measure for VEGRGDAV: “no binding”.
With VEGGGYGV, the antigen binding call is reported as “no binding”.
Take VRKGGVAV: the antigen binding call is listed as “no binding”.
For the variant VRGRGYGV, the antigen binding call was “binds”.
As to YRGRGVAV, the antigen binding call is given as “binds”.
As to VRGRGVAV, the antigen binding call is “binds”.
Regarding VKGRAYGV, the antigen binding call is recorded as “no binding”.
As for YRAGGVAV, the antigen binding call is recorded as “binds”.
For the variant VTTKGDVF, the antigen binding call is “no binding”.
Take SEARSYVV: the antigen binding call was “no binding”.
DTREGDAV: the antigen binding call is recorded as “no binding”.
The same measure for VEAGDAAA: “no binding”.
With YKAKGAAA, the antigen binding call is recorded as “binds”.
For the variant YKAGDAAA, the antigen binding call is listed as “binds”.
The same measure for VKAGSDVA: “no binding”; for VEGGGAAA: “no binding”; for YKAGDDGA: “no binding”.
For VKAGSAAA, the antigen binding call was “binds”.
The same measure for VKAKGAAA: “binds”.
DAGGGAVA: the antigen binding call is “no binding”.
In the case of VTKETFSF it was “no binding”; in that of YEGGTDGA, “no binding”.
STTRGAVA: the antigen binding call was “no binding”.
Take ATTRGAVA: the antigen binding call is given as “no binding”.
In the case of VKARNDLV it was “no binding”; in that of YRGRDASF, “binds”.
The same measure for YRGRDAGF: “binds”.
On to YRGRDDWF, for which the antigen binding call is “no binding”.
Consider DAGKGSVD, for which the antigen binding call is given as “no binding”.
With STATADWV, the antigen binding call is given as “no binding”.
The same measure for VKGRADVD: “no binding”.
Consider FRGRGDGD, for which the antigen binding call is on record as “binds”.
Regarding SAGRGVGS, the antigen binding call was “no binding”.
With FAGGGDGD, the antigen binding call was “no binding”.
Consider YRGRGVGS, for which the antigen binding call is “binds”.
Consider YRGRGVGD, for which the antigen binding call is given as “binds”.
For the variant FAGRGVGD, the antigen binding call is on record as “no binding”.
The same measure for FRGRGVGD: “binds”; for YTGEDAVA: “no binding”.
Turning to FRGKADVD, the antigen binding call is reported as “no binding”.
YRGRGVSS: the antigen binding call is “binds”.
As for DRGRGDVV, the antigen binding call is listed as “no binding”.
With FRGRGDVV, the antigen binding call was “binds”.
Consider FRGRGDVD, for which the antigen binding call was “binds”.
Regarding DGGRGDVV, the antigen binding call is “no binding”.
Regarding FRGRGDGY, the antigen binding call is recorded as “binds”.
The same measure for AATTSFVV: “no binding”; for FRGRGSVD: “binds”.
FRGRSYVD: the antigen binding call is recorded as “no binding”.
With YRGKGVGD, the antigen binding call was “binds”.
With AATTDAGD, the antigen binding call is reported as “no binding”.
For the variant DGAKGDGV, the antigen binding call was “no binding”.
In the case of SRRRGAWY, the antigen binding call is on record as “binds”.
In the case of ARRRGAWY, the antigen binding call is “binds”.
On to ARTRTAWY, for which the antigen binding call is given as “no binding”.
In the case of SKGRADVY it was “no binding”.
As to YRGRGSVY, the antigen binding call was “binds”.
As to FRGRGALY, the antigen binding call was “binds”.
The same measure for SKGRSDVY: “no binding”; for VKGRTSVY: “no binding”; for YKGRGSVY: “binds”.
SKGRGAVY: the antigen binding call is “binds”.
YTEAADGA: the antigen binding call is listed as “no binding”.
On to VRAGADWY, for which the antigen binding call is “no binding”.
The same measure for VAKKNASF: “no binding”.
Take FRGRDALY: the antigen binding call is on record as “binds”.
The same measure for YKGRGFVY: “no binding”; for FKGRGAVY: “binds”.
With FRGRDSGY, the antigen binding call is recorded as “binds”.
The same measure for FRTRDSGY chain 1 V68I: “no binding”.
In the case of FRGRDYGY it was “no binding”; in that of FKGGGAVY, “no binding”; in that of FKEAGAVY, “no binding”.
YRGRGFVY: the antigen binding call is reported as “binds”.
As to ARAGSFWA, the antigen binding call is given as “no binding”.
FTEGDSGY: the antigen binding call is “no binding”.
Consider FRTEGSGY, for which the antigen binding call is on record as “binds”.
On to FRGGSAVY, for which the antigen binding call is on record as “binds”.
For the variant FRGGSVGY, the antigen binding call was “no binding”.
Consider FRGRGAVY, for which the antigen binding call is reported as “binds”.
On to YKGRGSVD, for which the antigen binding call is “binds”.
With YAGRGDVY, the antigen binding call was “no binding”.
With YRGANVVY, the antigen binding call is “no binding”.
Turning to FRGRGSVY, the antigen binding call is reported as “binds”.
Take YRGRGVVY: the antigen binding call is recorded as “binds”.
In the case of AGRGADLS it was “no binding”; in that of YRGAGAWA, “binds”; in that of YKGAGAWA, “binds”.
In the case of YKGAAFWA it was “no binding”; in that of YTGTSAWA, “no binding”.
For VEGGGYSV, the antigen binding call is “no binding”.
The same measure for YKARGSSS: “binds”.
The same measure for YKARTSSS: “binds”; for YRARGSSS: “binds”; for DAARGSSV: “no binding”.
In the case of FGAAAVGD, the antigen binding call was “no binding”.
Take YKAKGSAV: the antigen binding call was “binds”.
As for YKEEDDAV, the antigen binding call is reported as “no binding”.
In the case of YKTRDDAV it was “no binding”.
On to YRAKGSAV, for which the antigen binding call was “binds”.
Take YRAKGAAV: the antigen binding call is reported as “binds”.
For YRARGSAV, the antigen binding call is “binds”.
Take VEERDAVA: the antigen binding call was “no binding”.
The same measure for VEGTSDGD: “no binding”; for VAGTGDVA: “no binding”; for YTKKTFSY: “no binding”.
In the case of VKGRADLY it was “no binding”; in that of YRARSSLY, “binds”; in that of YGGRADVY, “no binding”.
Turning to YRGRSSLY, the antigen binding call is “binds”.
Turning to YRGRASLY, the antigen binding call was “binds”.
With YRGEAFLY, the antigen binding call is “no binding”.
Turning to VAATGVSD, the antigen binding call is given as “no binding”.
Take SGEGNSWA: the antigen binding call is listed as “no binding”.
As to YAGRADVV, the antigen binding call is on record as “no binding”.
For the variant YKRGGAVV, the antigen binding call is listed as “binds”.
Consider YKRGSSVV, for which the antigen binding call is on record as “binds”.
In the case of YKGAGDVV, the antigen binding call was “no binding”.
As to FKTKDSVV, the antigen binding call is “no binding”.
On to DARGGAVV, for which the antigen binding call was “no binding”.
With FRRGSSVV, the antigen binding call is “binds”.
As for YRGRASVV, the antigen binding call is listed as “binds”.
In the case of VKREASVV, the antigen binding call is recorded as “no binding”.
Consider DGGENDVF, for which the antigen binding call is reported as “no binding”.
Take DTTKGDVA: the antigen binding call is reported as “no binding”.
With DAARGDVV, the antigen binding call is reported as “no binding”.
In the case of VRGRSDWV it was “no binding”; in that of VRRGSSVV, “binds”; in that of VRGRDDVV, “no binding”.
For VRGRSSVV, the antigen binding call was “binds”.
As for YRRGSSVV, the antigen binding call is recorded as “binds”.
In the case of VRAEASVV it was “no binding”.
